Measurements from PubChem BioAssay (NCI).
This is part of a sample that, as a whole, favours compounds with a hit. Of some 83,000 tested, about 20% had one in any assay.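 Results are percent growth after 48 hours of single-concentration exposure. 100 means growth as in untreated cells, lower positive values show inhibition; negative values down to -100 show cell death.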 Active and inactive are the calls of the source. How the source made its calls: active means growth percent below 10; inactive means the rest.

Experiments:
Assay in all cases: NCI-60 one-dose screen, 48 h (100 = growth as untreated, 0 = no growth, -100 = all killed)
Settings in all cases: 10 µM
HCT-15 colon = test system: HCT-15 colon
HT29 colon = test system: HT29 colon
SNB-75 CNS = test system: SNB-75 CNS
SNB-19 CNS = test system: SNB-19 CNS
PC-3 prostate = test system: PC-3 prostate
SK-MEL-5 melanoma = test system: SK-MEL-5 melanoma
UACC-62 melanoma = test system: UACC-62 melanoma
LOX IMVI melanoma = test system: LOX IMVI melanoma
SK-MEL-28 melanoma = test system: SK-MEL-28 melanoma
U251 CNS = test system: U251 CNS

Measured: growth

COc1cccc(C(=O)NNc2nc(N3CCOCC3)nc(N3CCN(C(c4ccccc4)c4ccccc4)CC3)n2)c1
inactive: HCT-15 colon 89.2% | HT29 colon 95% | SNB-75 CNS 71.5% | SNB-19 CNS 86.3% | PC-3 prostate 55.1% | SK-MEL-5 melanoma 53.3% | UACC-62 melanoma 65.8% | LOX IMVI melanoma 83.1% | SK-MEL-28 melanoma 93.4%

COc1ccc(-c2[nH]ncc2-c2cc(OC)c(OC)c(OC)c2)cc1
active: HT29 colon -16.6% | SK-MEL-5 melanoma -22.1%
inactive: HCT-15 colon 10.3% | SNB-75 CNS 49.1% | SNB-19 CNS 44.5% | PC-3 prostate 11.8% | UACC-62 melanoma 35.2% | LOX IMVI melanoma 27.8% | SK-MEL-28 melanoma 37.2%

CCN(CC)CC(O)Cc1ccc(OC)cc1 (configuration not stated)
inactive: HCT-15 colon 108% | HT29 colon 103% | SNB-75 CNS 102% | SNB-19 CNS 109% | PC-3 prostate 96.5% | SK-MEL-5 melanoma 100% | UACC-62 melanoma 111% | LOX IMVI melanoma 102% | SK-MEL-28 melanoma 116%

O=C(/C=C/c1nnc2n(Cc3ccccc3)c(=O)c3c4c(sc3n12)CCCC4)c1ccccc1
inactive: HCT-15 colon 88% | HT29 colon 106% | SNB-75 CNS 116% | SNB-19 CNS 99.4% | PC-3 prostate 105% | SK-MEL-5 melanoma 111% | UACC-62 melanoma 99.6% | LOX IMVI melanoma 84.7% | SK-MEL-28 melanoma 119%

CCOC(=O)CSC(=S)SCC(=O)OCC
inactive: HCT-15 colon 94.6% | HT29 colon 99.8% | SNB-75 CNS 83.1% | SNB-19 CNS 105% | PC-3 prostate 103% | SK-MEL-5 melanoma 106% | UACC-62 melanoma 101% | LOX IMVI melanoma 98.6% | SK-MEL-28 melanoma 97.7%

CCCCCCCCCCCCCC[n+]1ccccc1
inactive: HCT-15 colon 34.5%
active: HT29 colon -52.4% | SNB-75 CNS -39.5% | SNB-19 CNS -45.4% | PC-3 prostate -80.8% | SK-MEL-5 melanoma -95.3% | UACC-62 melanoma -81.1% | LOX IMVI melanoma -72.1% | SK-MEL-28 melanoma -23.5%

O=[N+]([O-])c1ccc(S(=O)(=O)OCCCCOS(=O)(=O)c2ccc([N+](=O)[O-])cc2)cc1
inactive: HCT-15 colon 114% | HT29 colon 107% | SNB-75 CNS 92% | SNB-19 CNS 112% | PC-3 prostate 98.4% | SK-MEL-5 melanoma 100% | UACC-62 melanoma 99.8% | LOX IMVI melanoma 94.6% | SK-MEL-28 melanoma 99.1%

NC(N)=NS(=O)(=O)c1ccc(Nc2ccc3nnc(-c4ccncc4)n3n2)cc1
inactive: HCT-15 colon 100% | HT29 colon 104% | SNB-19 CNS 94.3% | U251 CNS 104% | PC-3 prostate 107% | SK-MEL-5 melanoma 98.3% | UACC-62 melanoma 97.1% | LOX IMVI melanoma 97.2% | SK-MEL-28 melanoma 107%
